Shown are actives, neighbours in structure and some others; about 18% of the full set was active somewhere.
TDP1 cell noCPT = qHTS for Inhibitors of human tyrosyl-DNA phosphodiesterase 1 (TDP1): qHTS in cells in absence of CPT; Potency, µM (doses to about 46.2 µM), hits mostly inhibitors; DT40 Tdp1-/- hTDP1 cells, no CPT, ATP luminescence, 48 h; 420,000 compounds, 15% hits; AID 686978, 2013; also: nearly all actives have a fitted effect of over 55% in size
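A cellular qHTS used chicken DT40 cells lacking endogenous Tdp1 but carrying stably transfected human TDP1. Compounds were applied without camptothecin, and cell growth kinetics were judged by ATP-dependent luminescence after ≥48 hr.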
TGFb SMAD3 inh = TGF-b pathway inhibition; 410,000 compounds, 1.2% hits; HepG2 CAGA-GFP TGF-b/SMAD3 reporter, GFP fluorescence, 18 h; TGF-beta stimulated, 500 pg/mL final; Potency, µM (doses to about 46.1 µM), usual class: inhibitors; also: nearly all actives have a fitted effect of over 65% in size
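HEPG2 CAGA-GFP, 1000 cells/well; 2 h settle, 37 C; cpd via pin tool; TGF-b 500 pg/mL final; 18 h, 37 C; GFP imaging ex488/em500-530; %Activity normalised to -TGF-b and +DMSO controls; CRC fit, curve class.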
HepG2 viability = counter-screen for TGF-b inhibitors: cytotoxicity in HepG2 cells. HepG2 CAGA-GFP viability, ATP luminescence, 18 h. Potency, µM (highest dose often 46.1 µM), hits mostly cytotoxic. 410,000 compounds, 0.76% hits
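HepG2 CAGA-GFP cells (1000/well, DMEM with 1% FBS) received compound, then TGF-beta at 500 pg/mL final, and were incubated 18 hours at 37 degrees C. Viability was read by CellTiter-Glo luminescence. Media-only wells were set as complete cell-killing and DMSO as no toxicity.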
TDP1 cell CPT = growth inhibition of DT40 Tdp1-/-;hTDP1 cells with camptothecin (screen for TDP1 inhibitors) | 420,000 compounds, 12% hits | chicken DT40 Tdp1-/-;hTDP1 cells + 20 nM CPT, ATP luminescence, 48 h | Potency, µM (titrated, usually from 46.2 µM), hits mostly inhibitors | AID 686979; also: nearly all actives have a fitted effect of over 55% in size
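Chicken DT40 Tdp1-/- cells stably complemented with human TDP1 were seeded at 400 cells/well in medium containing 20 nM camptothecin, exposed to pin-transferred compounds, and grown at 37 °C for at least 48 hr. Viability was read as ATP luminescence.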
TDP1 inh = TDP1 (human) enzyme inhibition; AID 485290; recombinant TDP1, AlphaScreen DNA substrate cleavage; Potency, µM (series often up to 130 µM), usual class: inhibitors; 350,000 compounds, 0.28% hits; Q9NUW8; also: nearly all actives have a fitted effect of over 40% in size
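Recombinant human Tdp1 (E. coli-expressed, 1 nM final) preincubated with compounds 15 min at room temperature, then 5'-biotin/3'-phosphotyrosine-FITC DNA substrate (15 nM final) added for 5 min. AlphaScreen beads (10 ug/ml final) added 10 min; cleavage lowers signal.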
IL-1B inflam inh = inflammasome signaling inhibition, IL-1 beta readout; AID 743279; activity change, % at 57.5 µM; THP-1 LPS/ATP IL-1B secretion, AlphaLISA, 16 h; stronger effect = lower value; 360,000 compounds, 4.7% hits; in the data active = activity change below about -50%; inconclusive = mostly about -30% to -49%
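THP-1 cells pretreated 1 hr with compounds (up to 57.5 uM final), then stimulated with LPS (250 ng/mL final) plus ATP (1.25 mM final); secreted IL-1B measured by AlphaLISA after 16 hr, decreased signal indicating inhibition.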
A number is an active result; . = inactive; ? = inconclusive; / = no result shown; [ ] = dose if it differs, or a comment. Unless noted, calls follow the shape of the dose curve; as a rule, active = well fitted curve in the direction sought with a large enough effect; inconclusive = small, poorly fitted or top-dose-only effect, or another doubt; inactive = no such curve, though single readings can be large; an effect the other way counts as inactive or inconclusive.

SMILES	TDP1 cell noCPT	TGFb SMAD3 inh	HepG2 viability	TDP1 cell CPT	TDP1 inh	IL-1B inflam inh
CCn1c(CN2CCC(C)CC2)nc2cc(NC(=O)COc3ccc(Cl)c(C)c3)ccc21	5.2µM	4µM	.	6.5µM	.	/
CC1(C)c2[nH]c3ccccc3c2C[C@@H]2C(=O)N(c3cc(F)ccc3F)C(=O)N21	/	.	.	/	/	/
Cc1cccc(C)c1N=Cc1c(O)n(-c2nccs2)c(=O)c2ccccc12	21µM	.	.	15µM	.	-50
O=C(Cn1c(=O)n(Cc2ccco2)c(=O)c2ccccc21)Nc1cccc(Cl)c1	?	10µM	.	?	.	.
Cc1ccc(-n2ncc3c(NCCc4ccccc4)ncnc32)cc1Cl	?	.	.	?	.	/
O=c1nc(/C=C/c2ccccc2C(F)(F)F)cc(C(F)(F)F)[nH]1	.	.	.	.	.	.
Cc1ccc(COCCN2CCN(S(=O)(=O)c3ccc(C)cc3)CCC2=O)cc1	?	?	.	?	.	.
COc1ccc(-c2cc(-c3nnc(COC(=O)C4CC4C)o3)c3ccccc3n2)cc1OC (stereo not given)	16µM	.	.	21µM	.	-53
O=C(NC(NC(=S)Nc1cccc(Cl)c1)C(Cl)(Cl)Cl)OCc1ccccc1 (stereo not given)	18µM	6.3µM	11µM	?	.	?
c1ccc(-c2sc3ccccc3c2-c2ccc(OCCN3CCCCC3)cc2)cc1	?	.	.	?	.	.
Cc1ncc2c(c1CNC(=O)c1ccccc1F)CCN(C(=O)c1csc(-c3cccs3)n1)C2	?	/	/	.[9.04 µM]	/	/
CCOc1cc(C(=O)NC(=S)Nc2cccnc2)cc(OCC)c1OCC	23µM	.	.	?	.	.
CC(=O)N(C)c1ccc(/C=C2\C=Cc3ccccc32)cc1	7.1µM	.	.	6.3µM	/	/
Cc1ccnc(SC2CC(=O)N(c3ccc(Cl)cc3)C2=O)n1 (stereo not given)	?	.	.	.	/	.
COc1ccc(C2CC=C(C(C)=O)CN2S(=O)(=O)c2ccccc2)cc1 (stereo not given)	20.6µM	.	.	?	/	.
O=C(CN1CCN(Cc2ccccc2)CC1)Nc1cccc(Cl)c1Cl	21µM	.	.	?	/	.
Cc1cc(Cl)ccc1OCC(O)CNCCc1ccc(S(N)(=O)=O)cc1 (stereo not given)	15µM	?	.	?	/	.
O=S(=O)(c1ccc(NC(=S)N/N=C/c2c3ccccc3cc3ccccc23)cc1)N1CCOCC1	3.7µM	?	.	2.6µM	.	.
CC(C)c1ccc(NC(=O)CN(C)C2=NS(=O)(=O)c3ccccc32)cc1	?	.	.	?	/	.
NC(=S)N/N=C1\CCSc2ccc(Cl)cc21	18µM	.	.	21µM	/	.
CC(=O)c1ccc(N2CCN(C(=O)COc3ccc4c(c3)CCC4)CC2)cc1	.	.	.	?	/	.
Cc1ccc(S(=O)(=O)Cc2ccc(C(=O)N3CCN(c4cccc(C)c4C)CC3)o2)cc1	2.6µM	?	.	1.8µM	.	.
COc1c(C)cc(C(=O)C2CCCN(S(=O)(=O)N(C)C)C2)cc1C (stereo not given)	13µM	.	.	?	/	.
O=C(NC1CCCCCC1)c1ccc(CS(=O)Cc2ccccc2Cl)o1 (stereo not given)	?	.	.	?	.	-54.2
COc1ccc(CCNc2ncnc3c2cnn3-c2cccc(Cl)c2)cc1	25.9µM	.	.	?	.	/
CC(C)COC(=O)N1CCCCC1c1cc(C(=O)Nc2ccc3c(c2)OCO3)no1 (stereo not given)	.	.	.	.	/	.
CC1=CC2=NC(=O)CC(C)(C(=O)N(CC(=O)NC(C)C)C3CCCC3)N2C=C1 (stereo not given)	/	/	/	/	.	/
COc1ccc(Nc2nc(N3CCOCC3)nc(N3CCOCC3)n2)c(OC)c1	.	.	.	?	/	.
COc1ccccc1NS(=O)(=O)c1cccc(C(=O)NCC(c2cccs2)N(C)C)c1 (stereo not given)	.	.	.	?	/	.
Cn1nc([N+](=O)[O-])nc1Sc1nnc(-c2ccccc2)o1	4.6µM	?	.	5.2µM	.	-96
